Drawing on PubChem BioAssay AID623892 (Vanderbilt Specialized Chemistry Center, 2012), this text covers fold shift of glutamate EC50 for one compound.

Structures are written as SMILES. Unmarked numbers belong to inactive results.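 The calls were made as follows: active = potentiator with a glutamate EC50 fold shift of at least 2, or antagonist at 0.5 or below; inactive = fold shift between 0.5 and 2.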

This assay deals with Metabotropic glutamate receptor 8 (Rattus norvegicus) (UniProt P70579). Kind of assay: off-target activity at rat mGlu8, profiling panel, selectivity assay for mGlu4 lead optimization, cell-based, thallium flux (AID 623892). To be noted: HEK cells rat mGlu8, thallium flux, at 10 µM.
Chain of Metabotropic glutamate receptor 8 (Rattus norvegicus) (P70579 whole entry, looked up): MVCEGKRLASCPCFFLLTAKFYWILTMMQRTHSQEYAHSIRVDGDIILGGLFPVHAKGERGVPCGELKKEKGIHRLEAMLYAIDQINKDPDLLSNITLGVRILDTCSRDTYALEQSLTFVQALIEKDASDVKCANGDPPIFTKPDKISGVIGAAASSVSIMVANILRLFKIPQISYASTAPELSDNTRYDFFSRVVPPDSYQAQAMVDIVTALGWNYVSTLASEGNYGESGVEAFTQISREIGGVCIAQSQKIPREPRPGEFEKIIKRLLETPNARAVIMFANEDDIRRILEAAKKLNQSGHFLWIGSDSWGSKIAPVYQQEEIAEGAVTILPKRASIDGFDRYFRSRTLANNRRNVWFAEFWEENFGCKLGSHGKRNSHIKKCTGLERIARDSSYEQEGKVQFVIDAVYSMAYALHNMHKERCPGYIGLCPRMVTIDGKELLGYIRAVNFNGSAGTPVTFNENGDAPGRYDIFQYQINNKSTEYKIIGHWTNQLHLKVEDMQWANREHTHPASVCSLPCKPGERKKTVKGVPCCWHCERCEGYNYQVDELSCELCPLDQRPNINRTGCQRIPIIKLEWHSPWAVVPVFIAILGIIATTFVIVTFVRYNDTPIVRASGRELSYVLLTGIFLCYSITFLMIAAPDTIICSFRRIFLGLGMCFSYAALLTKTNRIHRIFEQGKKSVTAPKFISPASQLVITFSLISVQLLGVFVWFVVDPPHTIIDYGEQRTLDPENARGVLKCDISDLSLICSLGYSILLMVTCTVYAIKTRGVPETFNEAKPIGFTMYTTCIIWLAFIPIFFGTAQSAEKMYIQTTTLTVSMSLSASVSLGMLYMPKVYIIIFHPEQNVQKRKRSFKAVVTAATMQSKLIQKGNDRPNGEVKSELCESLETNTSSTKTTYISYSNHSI

For the compound `O=C(Nc1cccc(Cl)c1)c1ccccn1`, the fold shift of glutamate EC50 is 1.47.
